Screening results as filed in PubChem.
CHX counter – counter-screen hit for Shiga toxin inhibitors, cycloheximide; cell reporter, cycloheximide protein synthesis inhibition counterscreen; AID 2314; max response, %; hit rate 12% among 300,000; in the data active = max response mostly above about 13%, no sharp cut-off; inactive = mostly below about 14%; note: read at 38.3 µM for the half of the compounds with a filed dose
Pf growth 48h – inhibits P. falciparum growth in the first generation, 48 h; P. falciparum luciferase growth in erythrocytes, 48 h; Potency, µM (series often up to 28.7 µM), hits mostly inhibitors; hit rate 5.9% among 310,000; AID 504832; active = well fitted inhibition curve with a large enough effect; inconclusive = small, poorly fitted or top-dose-only effect, or another doubt; inactive = no such curve, though single readings can be large or run the other way
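Luciferase-expressing P. falciparum in infected erythrocytes (2% hematocrit, 0.1% parasitemia final) in RPMI 1640/0.5% Albumax were exposed to compound for 48 hours at 37 C, 5% CO2; growth read as luminescence.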
Pf growth 96h – P. falciparum growth inhibition at 96 hour, primary screen for plastid delayed-death inhibitors; P. falciparum luciferase reporter growth, 96 h; Potency, µM (titrated, usually from 28.7 µM), hits mostly inhibitors; hit rate 6.9% among 320,000; AID 504834; active = well fitted inhibition curve with a large enough effect; inconclusive = small, poorly fitted or top-dose-only effect, or another doubt; inactive = no such curve, though single readings can be large or run the other way
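Erythrocytes infected with luciferase-expressing P. falciparum were dispensed at 2% hematocrit and 0.05% parasitemia (final), then incubated with compounds 96 hours at 37 C in 5% CO2. Luminescence after detection reagent addition reported growth.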
NS1 inh – blocks influenza NS1 protein function; Potency, µM (highest dose often 46.1 µM); hit rate 0.4% among 270,000; AID 2326; note: actives are rising curves; nearly all actives have a fitted effect of over 50% in size
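In this qHTS, NS1 from influenza A is expressed in budding yeast, where it slows growth. Cells are switched from glucose to 2% galactose medium (pH 6.0, -URA), treated with compound, and growth recovery is read at OD600.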
SARS PLP yeast – inhibitors of SARS-CoV papain-like protease in yeast; S. cerevisiae expressing SARS-CoV PLpro, growth rescue; Potency, µM (top dose mostly 32.9 µM), most hits filed as activators; hit rate 0.19% among 330,000; note: nearly all actives have a fitted effect of over 55% in size
Shiga toxin inh – blocks Shiga toxin action in Vero cells; Vero cells, Shiga toxin protein synthesis inhibition reporter; inhibition, % at 38.7 µM; hit rate 9.2% among 290,000; AID 2315; in the data active = inhibition mostly above about 28%, no sharp cut-off; inactive = mostly below about 43%
Numbers stand for hits; 0 = inactive; ? = inconclusive; - = no result given; + = active, no number. Shown are actives, neighbours in structure and some others; about 21% of the full set was active somewhere. Unless noted, calls come from the whole dose curve.

SMILES	CHX counter	Pf growth 48h	Pf growth 96h	NS1 inh	SARS PLP yeast	Shiga toxin inh
CCC(Cc1ccccc1)NS(=O)(=O)c1ccc2c(c1)NC(=O)CO2 (configuration not stated)	0	0	?	0	0	0
CS(=O)(=O)N(CC(=O)NCCSCc1cccc(Cl)c1)c1ccccc1F	0	0	0	0	0	-
C=CCN1C(=O)/C(=C\c2ccc(OC(=O)c3ccco3)c(OC)c2)SC1=S	27	0	?	-	0	0
COc1cc(/C=N/NC(=O)c2cc(C)oc2C)ccc1OCc1ccccc1	0	?	0	0	0	0
CCc1sc(C(=O)NCc2ccco2)cc1Br	19	0	10µM	0	0	-
CCOC(=O)C1CCN(C(=O)COC(=O)c2c(C)c(CC)nc3ccccc23)CC1	-	-	-	-	0	-
CCN(CC)C(=O)c1sc(NC(=O)c2cccnc2)c(C(=O)OC)c1C	0	0	2.9µM	0	0	0
CNC(=O)CSc1nnc(-c2ccccc2F)n1CCc1ccccc1	0	0	0	0	0	0
Cc1ccnc(NC(=O)C2CCN(S(=O)(=O)c3ccc4c(c3)CC(C)N4C(=O)C3CCC3)CC2)c1 (configuration not stated)	0	10.4µM	?	0	0	0
O=C(CSc1nc2ccccc2[nH]1)Nc1cccc(S(=O)(=O)N2CCOCC2)c1	0	0	0	-	0	0
O=S(=O)(NCc1ccccc1)c1ccc(S(=O)(=O)N(Cc2ccccn2)C2CCCC2)cc1	0	10µM	?	0	0	0
CC(C)NC(=S)N1CCCN(c2ncccc2[N+](=O)[O-])CC1	0	?	9.28µM	0	0	0
COc1cc(-n2c(C)nc3cccnc32)c(Cl)cc1C(=O)O	20.0	0	?	0	0	0
CSCc1ccc(C(=O)NCc2ccc(C)cc2)cc1	21.0	0	0	0	0	+
COc1ccc(OC)c(C2C(C(=O)N(C)C)=C(C)Nc3nc4ccccc4n32)c1 (configuration not stated)	0	0	?	0	0	0
O=C1CC(c2ccccc2)CC(O)=C1C=NC1CCCC1 (configuration not stated)	0	?	0	0	0	0
COC(=O)C1=CN(c2ccc(OC)cc2)C=C(C(=O)OC)C1c1ccc([N+](=O)[O-])cc1	0	13.1µM	4.15µM	0	0	0
COc1cc(/C=N/O)ccc1Oc1cnccn1	0	-	0	0	0	0
O=C(NC(=S)NCCc1ccccc1)c1ccccc1	17.6	0	0	0	0	44.7
CCOc1cc(NC(=S)NCCCN2CCOCC2)c(OCC)cc1NC(=O)c1ccc(C)cc1	0	0	0	0	0	0
O=C(c1ccc2c(=O)n3c(nc2c1)CCCCC3)N1CCc2ccccc21	0	0	0	0	0	0
CN(c1ccccc1)c1nc2ccsc2c(=O)s1	56	0	?	0	0	97
Cn1cc(C(=O)NCc2ccc(F)cc2)c(=O)c2cc(S(=O)(=O)N3CCCCC3)ccc21	0	15µM	0	0	0	0
CC(=O)C1=C(O)C(=O)N(Cc2ccccc2)C1c1ccc(Br)cc1 (configuration not stated)	0	0	0	0	0	0
Cc1nn2c(N3CCN(C4CCCC4)CC3)cc(C(C)(C)C)nc2c1-c1ccccc1	0	0	-	0	0	0
SMILES	CHX counter	Pf growth 48h	Pf growth 96h	NS1 inh	SARS PLP yeast	Shiga toxin inh
C#CCOCCOCCOCCNc1nc(N2CCN(C(=O)CCCCCCCCCCNC(=O)[C@@H](CCSC)n3cc(CCO)nn3)CC2)nc(N2CCN(C(=O)CCCCCCCCCCNC(=O)[C@H](CCSC)n3cc(CCO)nn3)CC2)n1	-	0.329µM	0.294µM	-	0	-
C=CC[C@H](CC(=O)NCCO)C(=O)N[C@H](COC(=O)[C@H](CC=C)CC(=O)OC(C)(C)C)c1ccccc1	-	-	-	-	0	-
CCN1C(=O)[C@@H]2[C@@H](c3ccc(-c4ccc5c(c4)OCO5)c(OC)c3)N3CCC[C@@]3(C(=O)OC)[C@@H]2C1=O	-	?	?	-	0	-
COc1ccc(/C=C(/NC(=O)c2ccco2)C(=O)N2CCCCCC2)cc1OC	0	0	11.7µM	0	0	0
CCOC(=O)NC(=O)/C(C#N)=C\Nc1ccc(Cl)cc1Cl	32	0	0	-	0	0
CN(C)c1cc2c(c(N(C)C)c1)C(=O)c1ccccc1C2=O	39	?	4.1µM	0	0	0
O=C(Nc1ccc(N2CCOCC2)nc1)c1ccc(F)cc1	41	0	0	0	0	48
Cc1ccccc1C(=O)c1cccn1CC(=O)NCc1cccc(Cl)c1	50	0	0	0	0	42
Nc1[nH]n(-c2ccccc2)c(=O)c1N=Nc1ccc2ncsc2c1	41	0	0	0	0	38
NC(=O)c1ccc(NC(=O)CS(=O)(=O)c2cn(CC(=O)N3CCCCC3)c3ccccc23)cc1	0	0	?	0	0	0
Cc1ccc(-n2c(C)cc(C3N=C(N)Nc4nc5ccccc5n43)c2C)c(C)c1 (configuration not stated)	0	8.28µM	0	0	0	0
CC(=O)C1=C(O)C(=O)N(c2ccc(Br)cc2)C1c1ccc(Br)cc1 (configuration not stated)	0	0	?	0	0	0
CC1(C)CC(NS(=O)(=O)c2ccc3ccccc3c2)CC(C)(C)N1	0	0	?	0	0	0
COc1ccc([C@@H]2CC=C(C(=O)O)[C@H](c3ccccc3)N2S(=O)(=O)c2ccc(C)cc2)cc1OC	-	?	?	-	0	-
O=C(Nc1cccc(-c2nc3ccccc3[nH]2)c1)c1ccco1	0	?	14.7µM	0	0	41.6
Cc1ccc(C2CC(c3cccs3)=NN2C(=O)CCl)cc1 (configuration not stated)	43	13µM	1.9µM	0	0	43
CCCCNCCOCCOc1ccccc1-c1ccccc1	0	10µM	?	0	0	0
O=C(CSC(=S)N1CCCC1)N1CCN(S(=O)(=O)c2cccc([N+](=O)[O-])c2)CC1	0	0	0	0	0	0
COc1cc(/C=C2\SC(c3ccc(C)cc3)=NC2=O)ccc1O	23.5	?	?	0	0	52.1
CCOC(=O)C(Oc1ccc2c(-c3ccccc3)cc(=O)oc2c1C)c1ccccc1 (configuration not stated)	0	11.7µM	?	0	0	0
Cc1snc(S(=O)(=O)Cc2ccccc2Cl)c1C#N	0	0	0	0	0	0
Cn1c(CS/C(N)=N/N=C/c2ccccc2)c(Br)c(=O)n1-c1ccccc1	0	0	0	0	?	0
Cc1ccc(SCCC(=O)N2CCC(C(N)=O)CC2)cc1	14	0	?	0	?	0
Cc1ccc(NC(=O)CSc2ncn[nH]2)c([N+](=O)[O-])c1	-	-	-	-	0	-
Cc1nc2c(s1)sc1ccccc12	18.9	0	0	0	0	0
CCC(c1nnnn1Cc1cccs1)N1CCN(C2CCCC2)CC1 (configuration not stated)	0	0	?	0	0	0
O=C(COc1ccc(F)cc1Cl)Nc1cccc(S(=O)(=O)N2CCCC2)c1	-	?	?	-	0	-
